WT yeast gro inh = growth inhibition of WT yeast, mitochondrial fusion screen; actives 2.1% (n = 190,000); inhibition, % at 10 µM; AID 1362; mitochondrial fusion phenotypic screen, WT strain; in the data active means inhibition above about 58%; tested in S. cerevisiae
ROMK mod = modulators of human ROMK potassium channel. Tet-inducible ROMK, thallium flux fluorescence; actives lie on both sides. B-score at 10 µM. P48048. actives 2% (n = 130,000);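 active means signal ratio slope over the read window, or its plate-corrected B-score, at least 3 SD from the plate mean, either direction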;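 further: B-score of the F/F0 ratio slope over 7 to 12 s after thallium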
L major viab = reduces viability of Leishmania major promastigotes. inhibition, % at 10 µM. resazurin fluorescence viability. actives 9% (n = 200,000). AID 1063; in the data active means inhibition above about 50%;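 further: promastigotes grown with compound for 44 hours at 28 °C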
m-calpain inh = blocks pig calpain II enzyme activity | purified calpain II, fluorogenic peptide substrate, 30 min | inhibition, % at 16 µM | actives 0.37% (n = 220,000) | AID 1236;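 active means inhibition above about 50%, limit read from the data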
Cl transport mod = modulates chloride dependent transport by human KCC2; B-score of Tl+ flux slope (higher = more flux/activation; lower = inhibition) at 10 µM; KCC2 cells, thallium flux FluoZin-2 fluorescence; AID 1456; actives 2.2% (n = 190,000); Q9H2X9;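 active means thallium flux slope and its plate-corrected score both differing from the plate sample mean at a set confidence after two filtering rounds, in either direction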;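 further: slope of fluorescence scaled to starting intensity during 10 to 20 s after thallium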
An asterisk follows results filed as active; nt = no result shown. Hits are enriched below; roughly 12% of the tested compounds scored in any of these assays.

SMILES | WT yeast gro inh | ROMK mod | L major viab | m-calpain inh | Cl transport mod
C=CCn1c(=O)c2ccc(C(=O)NCc3ccccc3)cc2n(Cc2ccccc2Cl)c1=O | 7 | -0.81 | 56* | 11 | 0.086
CCOC(=O)CNS(=O)(=O)c1cc(-c2nnc(Nc3ccc4c(c3)OCO4)c3ccccc23)ccc1C | -4 | nt | 55* | -86 | -3.2
COc1ccc(NS(=O)(=O)c2cccc(NC(=O)COc3ccc(OC)cc3)c2)cc1 | nt | nt | nt | 40 | -3.8
CCOC(=O)CCc1c(C)nc(SCCCn2c(=O)[nH]c3ccccc32)c(C#N)c1C | -11 | nt | 2 | 3 | nt
Cc1cc(C)n(-c2nc(C)nc(NCc3ccccc3)n2)n1 | 41 | -0.27 | 59* | -4 | nt
CC(C)NC(=O)C1CCN(C2CCN(Cc3ccc4cccc(F)c4n3)CC2)CC1 | 9 | -0.18 | 73* | 5 | 0.66
CN1CCN(C(=S)c2cn(Cc3ccccc3)c3ccccc23)CC1 | 19 | -0.29 | 22 | 28 | -0.21
COC(=O)CSc1nc(SCc2ccc(C)cc2)nc2c1CCCC2 | 70* | nt | -8 | 22 | nt
O=C1CN(C(=O)COc2ccc(Br)cc2Br)c2ccccc2N1 | 7 | -0.39 | 17 | -21 | 0.075
CCOC(=O)c1sc(NC(C)=O)nc1C | nt | -0.42 | -1 | 12 | nt
COc1ccc(C2SCC(=O)N2CC23CC4CC(CC(C4)C2)C3)cc1 (stereo not drawn) | 76* | -0.24 | 33 | 17 | -0.35
COc1ccc(N2CCN(C(=O)c3ccc(C)cc3)CC2)c([N+](=O)[O-])c1 | 30 | 1 | 54* | 34 | -0.25
Cc1ccc(S(=O)(=O)n2nccc2-c2c(-c3ccc(Cl)cc3)noc2C)cc1 | nt | nt | nt | 4 | 0.49
COc1cc(C2C(C(=O)/C=C/c3ccccc3)=C(O)C(=O)N2c2ccccn2)ccc1O (stereo not drawn) | -65 | -0.14 | -1 | -7 | -0.082
Cc1ccc(N2C(=O)C(CC(=O)Nc3cccc(F)c3)N(C3CC3)C2=O)cc1 (stereo not drawn) | -3 | -0.41 | 0 | 9 | 0.93
COc1ccc(C2=NOC(C(=O)Nc3cccnc3Cl)C2)cc1 (stereo not drawn) | -3 | nt | -5 | -4 | 0.017
Cc1cccc(OCC(=O)NC2CCCc3ccccc32)c1C (stereo not drawn) | 27 | -0.4 | 61* | 26 | -0.18
COC(=O)c1cc(C(=O)OC)[nH]n1 | 5 | 3.2 | -5 | 18 | nt
Cc1ccc[n+](CC(=O)/C=C2\N(C)c3ccccc3C2(C)C)c1 | 11 | 0.63 | 3 | 22 | -0.34
COC(=O)CSC1=C(C#N)C(c2ccsc2)CC(=O)N1 (stereo not drawn) | -10 | nt | -1 | -2 | -0.023
Cc1ccc(C2C(/C=C3/SC(=S)NC3=O)=C(c3cccs3)Oc3ccccc32)cc1 (stereo not drawn) | 35 | 0.48 | -2 | -2 | 2.5
O=C(c1ccccc1OCc1ccccc1Br)N1CCN(c2ncccn2)CC1 | -3 | nt | 68* | -8 | -2.5
Cc1ccc(C(=O)Nc2cc(C(F)(F)F)ccc2N2CCCCC2)cc1[N+](=O)[O-] | 18 | nt | 6 | 6 | nt
C=CCNC(=S)NN=C1CCCCCCC1 | 60* | 0.44 | 7 | 13 | 0.79
CCc1ccc(NC(=S)N(Cc2ccccc2)Cc2ccccn2)cc1 | 68* | 0.33 | 22 | 6 | nt
SMILES | WT yeast gro inh | ROMK mod | L major viab | m-calpain inh | Cl transport mod
O=C(N/N=C/c1ccc([N+](=O)[O-])o1)c1cc2ccccc2o1 | nt | 0.19 | nt | -4 | 0.7
COC(=O)c1ccc(Oc2nc(C)cc(Oc3ccccc3)n2)cc1 | 12 | -1.3 | 95* | 28 | 0.28
O=C(NC1CCCCCC1)C1CCC(CNS(=O)(=O)c2ccc(Br)s2)CC1 (stereo not drawn) | 4 | 0.45 | 5 | 9 | -0.44
COc1ccc(-c2csc(NC(=O)c3cc(=O)c4ccccc4o3)n2)cc1OC | -13 | 0.88 | 7 | -25 | 0.33
NC(=O)c1c(NC(=O)CCCn2cnc([N+](=O)[O-])n2)sc2c1CCCC2 | 9 | -0.041 | 55* | -31 | 0.00063
O=C(Nc1nnc(SCc2ccccc2Cl)s1)C1COc2ccccc2O1 (stereo not drawn) | 60* | nt | -4 | -7 | 0.95
O=C(NCN1C(=O)C2C3C=CC(C3)C2C1=O)Nc1ccccc1O (stereo not drawn) | -11 | -0.011 | -3 | 22 | 0.52
Cc1cc(C(=O)Nc2c[nH]c(=O)[nH]c2=O)ccc1[N+](=O)[O-] | -6 | 0.09 | -5 | 13 | 1.5
COCCSc1nnc(NC(=O)c2ccc([N+](=O)[O-])cc2)s1 | 3 | -0.71 | 0 | 3 | 0.76
Fc1ccccc1/C=C/c1ccc2ccccc2n1 | 44 | 0.34 | 0 | 4 | -0.32
COc1ccccc1C(=O)N/C(=C\c1ccc(Br)cc1)C(=O)NCC(=O)O | -9 | 0.68 | 57* | 4 | 0.023
COCCOc1ccc(C(F)(F)F)cc1NC(=O)c1ccc(C)cc1 | -18 | nt | 2 | -18 | -0.33
CCc1ccccc1NC(=O)Cc1ccc(-n2cccc2)cc1 | 4 | -0.084 | 6 | -43 | -1.1
Cc1cc(N2CCN(C(=O)c3ccco3)CC2)n2nc(C)c(-c3ccccc3)c2n1 | 63* | 0.52 | 13 | -379 | nt
O=C(CSc1nnc(NC2CCCCC2)s1)Nc1ccc2c(c1)C(=O)c1ccccc1C2=O | 25 | -0.83 | 36 | -144 | -0.71
Cc1cc(C)nc(N2CCCC(CCC(=O)NCc3ccc(F)c(F)c3)C2)n1 (stereo not drawn) | 11 | -0.064 | 0 | -31 | 0.36
O=S(=O)(NCc1ccc2c(c1)OCO2)c1cccc(S(=O)(=O)N2CCOCC2)c1 | 13 | -0.27 | 5 | 20 | nt
COc1cc(CN2CCC(CO)(CCOc3ccccc3)CC2)cc(OC)c1OC | -2 | -2 | 87* | -2 | -1.4
O=C(Cc1ccccc1)NC(=S)Nc1cccc(C(F)(F)F)c1 | 15 | nt | -2 | 4 | 6*
Cc1c(C=O)c(C=O)c(C)n1Cc1ccccc1 | -8 | nt | 4 | 29 | nt
CC1=C(CCN2CCN(C(C)C)C(CCO)C2)C(C)(C)CCC1 (stereo not drawn) | 10 | nt | 19 | -6 | nt
O=C(O)CCC(=O)N1CCC[C@H]1C(=O)O | nt | nt | nt | -1 | 0.37
CCn1cc(/C=N\NC(=O)c2ccc(F)cc2)cn1 | -3 | -0.65 | -8 | -6 | 0.15
COc1cccc(/C=C/C(=O)OCC(=O)Nc2ccc(S(=O)(=O)N3CCCC3)cc2)c1 | 3 | nt | 68* | -5 | 1.3
CC1(C)C(=O)OC(c2c(F)c(F)c(F)c(F)c2F)C2(CCCCC2)C1=O (stereo not drawn) | 5 | nt | -3 | 57* | 1.3
c1ccc(CCn2nnnc2C(c2cccnc2)N2CCN(c3ccccc3)CC2)cc1 (stereo not drawn) | -65 | nt | 97* | -45 | -0.85
Cc1ccccc1NC(=O)Cn1nc(-c2ccccc2)nc1-c1ccccc1 | -14 | nt | 37 | -23 | -0.19

Bioassay records from PubChem.
